# Records with an inconclusive call do not appear. Activity calls are given as the source filed them. The call rests on the fitted dose curve; in most records, active means well fitted cell-killing curve with a large enough effect; inconclusive means small, poorly fitted or top-dose-only effect; inactive means flat fitted curve, though single readings scatter.
# Test: Cell Viability - LYMP2-007 (AID 979);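 further: cells exposed to compound for 24 h before reading; 0% = DMSO only and the negative end = 92 µM tetraoctylammonium bromide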
# Settings: LYMP2-007 lymphoblastoid cell viability; series mostly up to 92.2 µM; activity change, negative = cytotoxicity: at the top concentration
# Procedure, shortened: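 Luminescent ATP signal (CellTiter-Glo) serves as the viability read-out after 24 hr compound treatment of lymphoblastoid cells in complete medium at 37 C. Concentration-response data were fitted to the Hill equation to give AC50 values.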
# Further: nearly all actives have a fitted effect of over 60% in size.
row,SMILES,"activity change, negative = cytotoxicity"
1,COc1ccc(O)cc1,8.29% (inactive)
2,CCN(CC)C(=O)c1cccc(C)c1,-13.1% (inactive)
3,CC(=O)Nc1ccccc1,-2.54% (inactive)
4,O=C1C(c2[nH]c3ccccc3c2O)=Nc2ccccc21,-9.39% (inactive)
5,CCCC(O)C(CC)CO (centres undefined),-6% (inactive)
6,O=C1c2cccc(O)c2C(=O)c2c(O)cccc21,-29.8% (inactive)
7,Cc1cc(=O)[nH]c(=S)[nH]1,-10.3% (inactive)
8,CC(=O)Nc1ccc(C(=O)O)cc1,-0.815% (inactive)
9,CCCCCCCC(=O)OCC(COC(=O)CCCCCCC)OC(=O)CCCCCCC,4.02% (inactive)
10,O=C(O)CCCCC1CCSS1 (centres undefined),5.72% (inactive)
11,Cc1cc(C)nc(NS(=O)(=O)c2ccc(N)cc2)n1,-9.38% (inactive)
12,CC1CC(OC(=O)c2ccccc2O)CC(C)(C)C1 (centres undefined),0.0857% (inactive)
13,Cc1c(N(C)C)c(=O)n(-c2ccccc2)n1C,-3.03% (inactive)
14,O=C(c1ccccc1)C(O)c1ccccc1 (centres undefined),-4.22% (inactive)
15,C=CCNC(N)=S,-3.35% (inactive)
16,FC(F)(F)C(Cl)Br (centres undefined),3.68% (inactive)
17,CC(=O)OCC(COC(C)=O)OC(C)=O,-0.765% (inactive)
18,Nc1ccc(S(=O)(=O)c2ccc(N)cc2)cc1,-7.12% (inactive)
19,CC(=O)Nc1cccc(O)c1,2.43% (inactive)
20,CC(=O)NS(=O)(=O)c1ccc(N)cc1,-4.4% (inactive)
21,CCCCCC(N)=O,-1.27% (inactive)
22,CCCCOC(=O)c1ccc(N)cc1,-1.66% (inactive)

# Test: Cell Viability - LYMP2-008 (AID 980);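 further: cells exposed to compound for 24 h at 37 °C; on the % scale 0 is the no-effect control and ±100 the full control effect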
# Settings: LYMP2-008 lymphoblastoid cell viability, qHTS; series mostly up to 92.2 µM; activity change, negative = cytotoxicity: at the top concentration
# Procedure, shortened: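 qHTS, human lymphoblastoid line, 2500 cells/well; 5 hr preincubation, 24 hr compound, 37 C. CellTiter-Glo ATP luminescence. AC50 via Hill equation. Tetraoctylammonium bromide positive control.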
row,SMILES,"activity change, negative = cytotoxicity"
1,COc1ccc(O)cc1,-3.04% (inactive)
2,CCN(CC)C(=O)c1cccc(C)c1,4.52% (inactive)
3,CC(=O)Nc1ccccc1,1.33% (inactive)
4,O=C1C(c2[nH]c3ccccc3c2O)=Nc2ccccc21,-5.79% (inactive)
5,CCCC(O)C(CC)CO (centres undefined),-2.35% (inactive)
6,O=C1c2cccc(O)c2C(=O)c2c(O)cccc21,-26.5% (inactive)
7,Cc1cc(=O)[nH]c(=S)[nH]1,-9.43% (inactive)
8,CC(=O)Nc1ccc(C(=O)O)cc1,-6.35% (inactive)
9,CCCCCCCC(=O)OCC(COC(=O)CCCCCCC)OC(=O)CCCCCCC,-5.99% (inactive)
10,O=C(O)CCCCC1CCSS1 (centres undefined),-8.12% (inactive)
11,Cc1cc(C)nc(NS(=O)(=O)c2ccc(N)cc2)n1,1.28% (inactive)
12,CC1CC(OC(=O)c2ccccc2O)CC(C)(C)C1 (centres undefined),-13.1% (inactive)
13,Cc1c(N(C)C)c(=O)n(-c2ccccc2)n1C,9.92% (inactive)
14,O=C(c1ccccc1)C(O)c1ccccc1 (centres undefined),-7.33% (inactive)
15,C=CCNC(N)=S,-3.54% (inactive)
16,FC(F)(F)C(Cl)Br (centres undefined),-4.32% (inactive)
17,CC(=O)OCC(COC(C)=O)OC(C)=O,-9.98% (inactive)
18,Nc1ccc(S(=O)(=O)c2ccc(N)cc2)cc1,-5.84% (inactive)
19,CC(=O)Nc1cccc(O)c1,-0.841% (inactive)
20,CC(=O)NS(=O)(=O)c1ccc(N)cc1,-4.67% (inactive)
21,CCCCCC(N)=O,-7.87% (inactive)
22,CCCCOC(=O)c1ccc(N)cc1,-12% (inactive)
